Data on 53 molecules can be found in ChEMBL document CHEMBL4513216, “Probing the Open Global Health Chemical Diversity Library for Multistage-Active Starting Points for Next-Generation Antimalarials” (ACS Infect Dis, 2020).

Molecules are shown by their SMILES. Hit rate of the full screen: of about 69,000 compounds, about 8,600 (12%) showed an effect of 50% or more. The full list was thinned out, with strong results kept by preference.

In the assay the test system is Plasmodium berghei. Briefly: Screen against P. berghei liver stage (PbLuc), transformed with Luciferase, at 10uM. The format is functional, HepG2. The settings on record: tested at 10 uM.
With `N#Cc1ccc(N2CC3(CCN(c4nccs4)C3)C2)nc1`, the INHIBITION is 37.9%.

Turning to `CCC(COC)NC(=O)N1CCC(n2ccc(C(F)(F)F)n2)CC1` (stereo not drawn), the INHIBITION is recorded as -15.1%.

Consider `CCN(CC)c1ccc(NC(=O)NCC2CCOC2)cn1` (stereo not drawn), for which the INHIBITION was -45.3%.

Turning to `CN1CCOCC12CCN(c1ccc(C#N)cc1)CC2`, the INHIBITION is given as -15.3%.

With `CCN1Cc2cc(F)ccc2N(CC(O)C(F)(F)F)CCC1=O` (stereo not drawn), the INHIBITION is on record as 47.2%.

Take `CCOc1ncccc1CNC(=O)c1cccc(C)n1`: the INHIBITION worked out at 38.25%.

On to `CC(C)n1ncc2c1NC(=O)CC21C(=O)Nc2c(Cl)ccc(Cl)c21` (stereo not drawn), for which the INHIBITION turned out to be 73.6%.

On to `O=C(O)c1cc2c(nc1-c1ccoc1)CCN(Cc1ccco1)CC2`, for which the INHIBITION is 34.6%.

On to `CN(C(=O)c1ccccc1NCC(=O)O)C(C1CC1)C1CC1`, for which the INHIBITION was 25.8%.

Take `CS(=O)(=O)N1CC(c2n[nH]c3ncccc23)C1`: the INHIBITION turned out to be 70.1%.

Turning to `COCCN1C[C@H](OCc2csc(C)n2)[C@H]2COC[C@H]21`, the INHIBITION is listed as -41.4%.

For `CCOC(=O)NCCC(=O)NCc1ccc(Oc2cccc(F)c2)nc1`, the INHIBITION was found to be 35.5%.

Take `CCSCCNC(=O)c1ccc(S(=O)(=O)N2C[C@H]3C[C@@H]2CN3)cc1`: the INHIBITION was 9.91%.

In the case of `CCN1CCN(C)C2(CCN(Cc3ccsc3)CC2)C1=O`, the INHIBITION is listed as 17.4%.

As to `COc1ccc(C2=CCN(C(=O)C3CCC3)CC2)cc1`, the INHIBITION is reported as -6.44%.

Take `COC1COC2(CCN(Cc3ccc(Cl)cc3)CC2)C1` (stereo not drawn): the INHIBITION is recorded as 19.5%.

For `CCN(C)C[C@@H]1CN(C(=O)c2cc(-c3ccc(F)cc3)n[nH]2)C[C@@H]1CO`, the INHIBITION turned out to be 43.9%.

For the molecule `c1cnc(N2CCOCC3(C2)CN(c2nccs2)CCO3)nc1` (stereo not drawn), the INHIBITION was 44.8%.

`O=C(CO)N1CCCC(c2cc(C(F)(F)F)[nH]n2)C1` (stereo not drawn): the INHIBITION was 6.26%.

On to `Cc1occc1C(=O)N1C[C@@H]2OCCN(c3ncccn3)[C@@H]2C1`, for which the INHIBITION is listed as 11.5%.

Take `O=S(=O)(NCCC(O)c1ccoc1)c1ccc(Cl)s1` (stereo not drawn): the INHIBITION was -5.22%.

With `O=C(O)c1sccc1Oc1ccc(NC(=O)C2CC2)cc1`, the INHIBITION is recorded as 22.6%.

For `O=c1c(NCCc2ccc(O)cc2)c(NCc2ccco2)c1=O`, the INHIBITION turned out to be 45.7%.

As for `O=C(Nc1ccc(Br)cc1F)c1ccc(N2CCCCC2)nn1`, the INHIBITION stood at 10.8%.

Regarding `NC(=O)CN1CC(c2nc(C3CC3)no2)C1`, the INHIBITION amounted to 19.8%.

For the molecule `CCCC(NC(=O)c1ccccc1Br)c1nnn[nH]1` (stereo not drawn), the INHIBITION turned out to be 43.1%.

For the molecule `CCc1nnc2ccc(N3CCN(S(=O)(=O)c4ccc(C)s4)CC3)nn12`, the INHIBITION was found to be 10.1%.

For the molecule `c1ccc(C2CCN(c3ncnc4c3CCNC4)CC2)cc1`, the INHIBITION is listed as 83%.

With `Cc1cnn(CC2CCCN2C(=O)CCc2cscn2)c1` (stereo not drawn), the INHIBITION is 19.965%.

Consider `CSC1(CNC(=O)NCc2sccc2C)CCOCC1`, for which the INHIBITION stood at 30.4%.

In the case of `Cc1csc([C@@H]2C[C@@H]3CCN(C(=O)c4cccn4C)C[C@H]3O2)n1`, the INHIBITION was 50.7%.

As for `NC(=O)c1cccc(CN2CCOC(Cn3cccn3)C2)c1` (stereo not drawn), the INHIBITION is 30.2%.

As to `Cc1ccc2c(c1)OC(C)CN2C(=O)c1c[nH]c(C)cc1=O` (stereo not drawn), the INHIBITION amounted to 26.9%.

As to `CNC(=O)C1(CCCc2ccncc2)CCN1` (stereo not drawn), the INHIBITION is -4.82%.

Consider `O=C1NCC2=Nc3ccccc3NC(c3ccc(O)cc3)C12` (stereo not drawn), for which the INHIBITION worked out at -72.4%.

For the molecule `CCc1ccc(CCC(=O)N2CCC(=O)Nc3cccnc32)cc1`, the INHIBITION is given as 70.3%.

For `CCn1nc2c(cc1=O)CN(CC(=O)N(C)c1nccs1)CC2`, the INHIBITION is recorded as 50.7%.

Take `CN(Cc1nnc2n1CCC2)C(=O)c1ccc2c(c1)OCCCO2`: the INHIBITION stood at 26.4%.

`Cn1cnnc1C1CCCN(C(=O)c2cc(Cl)cc(Cl)c2)C1` (stereo not drawn): the INHIBITION was 11.6%.

In the case of `CC(NC(=O)N(C)CCCOc1ccc(F)cc1)c1nncn1C` (stereo not drawn), the INHIBITION was -20%.

`Nc1c(C(=O)C2CCCN(C(=O)C3CC3)C2)cnn1-c1ccc(F)cc1` (stereo not drawn): the INHIBITION is listed as 38.9%.

With `CCS(=O)(=O)c1ccc2c(c1)OCCO2`, the INHIBITION was determined as 77.8%.

For the molecule `CO[C@H]1CN(C(=O)OC(C)(C)C)CC1NCc1ccoc1` (stereo partly drawn), the INHIBITION came out at 66.5%.

For the molecule `Cc1ccc(F)c(NC(=O)NCCCn2nc3ccccn3c2=O)c1`, the INHIBITION is given as -0.113%.

`Fc1cccc(N2CCCC3(CN(Cc4nccs4)CCO3)C2)c1` (stereo not drawn): the INHIBITION was found to be 88.2%.

In the case of `COCCNC(=O)[C@H]1CN(c2nnc(C)s2)C[C@H]2OCC[C@@H]12`, the INHIBITION is listed as 52.9%.

Consider `Cn1nc(CNc2ncccn2)c2c1CN(c1cnccn1)CC2`, for which the INHIBITION was 32.1%.

For `CCO[C@H]1CN(CC2CCOCC2)[C@@H]2CCCO[C@H]12`, the INHIBITION worked out at 38.5%.

As to `Cc1ccc(C(=O)NC2CCOc3ccccc32)cc1S(C)(=O)=O` (stereo not drawn), the INHIBITION was 16.2%.

Take `CC(=O)N1CCC2(CC1)CC(C(C)C)=NO2`: the INHIBITION amounted to 25.1%.

For `O=C(Nc1nc(-c2ccccc2)ns1)N1CCC(CO)CC1`, the INHIBITION is -95.1%.

For `Cc1ccc(C)c(OCCN2CCC(N3CCNC3=O)CC2)c1`, the INHIBITION is 38.1%.

`CC(C)Nc1nc2c(cc1C(=O)NCC1CC1)CCNCC2`: the INHIBITION is recorded as 32.7%.
